The target in assay [1] is Calcium and integrin-binding protein 1 (Homo sapiens) (UniProt Q99828). Kind of assay: Primary qHTS for Identification of Calcium Integrin Binding Protein 1 (CIB1) Competitor (AID 1508620).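 Also: GST tagged CIB1 binding a fluorescein labelled alphaIIb integrin peptide tracer; top concentration of the series differs between compounds.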 The settings on record: CIB1-GST / FITC-alphaIIb peptide fluorescence polarization; series mostly up to 114 µM. An outline of the steps: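 Fluorescence polarization competition: CIB1-GST (1 uM final) preincubated with compound 15 min at room temperature, then FITC-labeled alphaIIb peptide (100 nM final) added for another 15 min. Polarization read at Ex 480/Em 540.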
Calcium and integrin-binding protein 1 (Homo sapiens), sequence (Q99828 whole entry, looked up): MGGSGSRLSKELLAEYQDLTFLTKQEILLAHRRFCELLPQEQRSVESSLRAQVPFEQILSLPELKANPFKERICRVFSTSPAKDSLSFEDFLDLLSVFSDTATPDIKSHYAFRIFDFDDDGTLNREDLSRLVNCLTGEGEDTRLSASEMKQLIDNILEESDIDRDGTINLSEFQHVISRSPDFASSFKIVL
(Quantitative high-throughput screening tests each substance at several concentrations.)

Assay [2] is described as follows: qHTS to identify inhibitors of the type 1 interferon - major histocompatibility complex class I in skeletal muscle: primary screen against the NCATS Mechanism Interrogation Plate v5.0 (MIPE) Libary (AID 1347411). Also: nearly all actives have a fitted effect of over 65% in size. Also: potency is read from the fitted curve at half-maximal effect. The settings on record: iHSKM cells + IFN-b, HiBiT-tagged MHC-I luminescence, 24 h; series mostly up to 45.8 µM. A digest of the protocol: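 Seed engineered human myoblasts (HLA-B HiBit) in medium without dexamethasone containing 4 ng/ml IFN-beta; after 1 hr add compound titrations (top 46 uM final). Incubate 24 hrs at 37 C, lyse 10 min with HiBiT reagent, read luminescence.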

Results filed as inconclusive are left out. Where a call stands in place of a potency, no number is given. Calls of active or inactive are those of the source. Calls follow the shape of the dose curve; as a rule, active = well fitted curve in the direction sought with a large enough effect; inconclusive = small, poorly fitted or top-dose-only effect, or another doubt; inactive = no such curve, though single readings can be large; an effect the other way counts as inactive or inconclusive.

`C[C@H]1CC[C@@]2(OC1)O[C@H]1CC3C4CC[C@H]5C[C@@H](O)[C@H](O)C[C@]5(C)C4=CC(=O)[C@]3(C)[C@H]1[C@@H]2C` (stereo partly drawn): the Potency result in assay [1] was “inactive”.
Take `O=[N+]([O-])c1cccc2[nH]c(CNc3nc(N4CCOCC4)nc4c3ncn4-c3ccsc3)nc12`: the Potency result in assay [1] is “inactive”.
In the case of `CN[C@@H]1[C@H](O[C@H]2[C@H](O[C@@H]3[C@@H](O)[C@H](O)[C@@H](N=C(N)N)[C@H](O)[C@H]3N=C(N)N)O[C@@H](C)[C@]2(O)C=O)O[C@@H](CO)[C@H](O)[C@H]1O`, the Potency result in assay [2] and in assay [1] was “inactive” in each case.
Take `CC(C)[N+]1(C)C2CCC1CC(OC(=O)C(CO)c1ccccc1)C2` (stereo not drawn): the Potency result in assay [1] was “inactive”.
For the compound `CS(=O)(=O)N1CCC(NC(=O)c2[nH]ncc2NC(=O)c2c(Cl)cccc2Cl)CC1`, the Potency in assay [2] was 1.47 µM (active). In assay [1], the Potency result was “inactive”.
As to `CC(C)[C@@H](CS(=O)(=O)C(C)C)N1C(=O)[C@@](C)(CC(=O)O)C[C@H](c2cccc(Cl)c2)[C@H]1c1ccc(Cl)cc1`, the Potency entry in assay [2] and in assay [1] was “inactive” throughout.
`COCCOc1cnc2ccn([C@H](C)c3nnc4c(F)cc(-c5cnn(C)c5)cn34)c(=O)c2c1`: the Potency entry in assay [2] and in assay [1] was “inactive” throughout.
`CN1CCN(c2ccc(C(=O)Nc3n[nH]c4ccc(Cc5cc(F)cc(F)c5)cc34)c(NC3CCOCC3)c2)CC1`: in assay [2], the Potency is 16.5 µM (active). The Potency result in assay [1] was “inactive”.
On the same counts, the results for `CCOc1cc2ncc(C#N)c(Nc3ccc(F)c(Cl)c3)c2cc1NC(=O)/C=C/CN(C)C` are 2.62 µM (active) and “inactive”.
For the compound `C[C@@H]1C(=O)OC[C@H]2C(C(=O)O)=C[C@@H]3CC(C)(C)C[C@]312`, the Potency result in assay [1] is “inactive”.
With `CCNC(=O)Nc1ncc(-c2cc(-c3c(C)cc(OC)cc3C)nc(-c3cnccn3)n2)s1`, the Potency result in assay [2] and in assay [1] was “inactive” in each case.
`CC1(C)CC[C@]2(C(=O)O)[C@H](O)C[C@]3(C)C(=CCC4[C@@]5(C)CC[C@H](O[C@@H]6O[C@H](CO[C@@H]7OC[C@H](O)[C@H](O)[C@H]7O[C@@H]7OC[C@@H](O)[C@H](O)[C@H]7O)[C@@H](O)[C@H](O)[C@H]6O[C@@H]6O[C@H](CO)[C@@H](O)[C@H](O)[C@H]6O)C(C)(C)C5CC[C@]43C)[C@@H]2C1` (stereo partly drawn): the Potency result in assay [1] was “inactive”.
Turning to `O=C(O)c1cc2cccc([N+](=O)[O-])c2[nH]1`, the Potency entry in assay [1] was “inactive”.
Consider `Cc1ccc(S(=O)(=O)c2ccc([N+](=O)[O-])o2)cc1`, for which the Potency entry in assay [1] is “inactive”.
As to `O=C(Nc1nc2ccccc2n1CCc1ccccc1)c1ccccc1`, the Potency entry in assay [1] was “inactive”.
With `CCC(C)C(=O)OC1CC(O)C23C4OCC5(C(O)CC2C1(C)C(O)O4)C3C(=O)C(O)C1(C)C(O)(c2ccoc2)CC2OC251` (stereo not drawn), the Potency entry in assay [1] is “inactive”.
Same read-out and setting: for `COc1ccc(CNC(=O)c2sc3nc(C)cc(C)c3c2N)cc1` the value was “inactive”; for `CCNC(=O)Nc1ccc(-c2nc3c(c(N4CCOC[C@@H]4C)n2)CCN(c2ncccn2)C3)cc1`, “inactive”.
Consider `C[C@@H]1O[C@@H](O[C@H]2[C@H](O)[C@@H](O)[C@H](OC[C@H]3O[C@@H](OC(=O)[C@]45CCC(C)(C)C[C@H]4C4=CCC6[C@@]7(C)CC[C@H](O[C@@H]8OC[C@H](O)[C@H](O[C@@H]9O[C@H](CO)[C@@H](O)[C@H](O)[C@H]9O)[C@H]8O)[C@@](C)(CO)C7CC[C@@]6(C)[C@]4(C)CC5)[C@H](O)[C@@H](O)[C@@H]3O)O[C@@H]2CO)[C@H](O)[C@H](O)[C@H]1O` (stereo partly drawn), for which the activity change, negative = inhibition in assay [1] was 1.27% [at 12.4 µM] (inactive).
On to `CC(=O)N[C@H]1[C@H](O[C@H]2CC[C@@]3(C)C(CC[C@]4(C)C3CC=C3C5CC(C)(C)CC[C@]5(C(=O)O)[C@H](O)C[C@]34C)C2(C)C)O[C@H](CO[C@@H]2OC[C@H](O)[C@H](O)[C@H]2O[C@@H]2OC[C@@H](O)[C@H](O)[C@H]2O)[C@@H](O)[C@@H]1O` (stereo partly drawn), for which the Potency result in assay [1] is “inactive”.
`COc1ccc(C(=O)n2c(C)c(Cc3cccc(O[C@@H](C)C(=O)O)c3)c3cc(OC(F)(F)F)ccc32)cc1`: the Potency result in assay [1] was “inactive”.
For `CC(=O)N1CCN(Cc2ccc([C@H](C)Nc3nccc(N4C(=O)OC[C@@H]4C(C)C)n3)cc2)CC1`, in assay [1], the Potency entry was “inactive”.
As for `CC(=O)N1CCc2ccc(O)c(OC3OC(COC4OCC(O)(CO)C4O)C(O)C(O)C3O)c2C1Cc1ccc(O)cc1` (stereo not drawn), the Potency entry in assay [1] was “inactive”.
Consider `OCCc1ccc(O[C@@H]2O[C@H](CO)[C@@H](O)[C@H](O)[C@H]2O)cc1`, for which, in assay [1], the Potency result is “inactive”.
Turning to `COc1cccc2cc3c(c(O[C@@H]4O[C@H](CO[C@@H]5O[C@H](CO)[C@@H](O)[C@H](O)[C@H]5O)[C@@H](O)[C@H](O)[C@H]4O)c12)C(C)OC3=O` (stereo partly drawn), in assay [1], the Potency entry was “inactive”.
Take `Cc1ccc(S(=O)(=O)Nc2ccccc2N2CCCCC2)s1`: the Potency entry in assay [1] was “inactive”.

The values above are taken from PubChem BioAssay (NCATS).
